The campaign covered roughly 5,500 compounds. About 2,000 (36%) were called active. About 18% were inconclusive and are not listed. Cut-off read from the data, not from the text of the source: active = normalized growth mostly below about 0.91 (no sharp cut-off); inconclusive = no clear call, values can overlap the other calls; inactive = mostly above about 0.92. The list shows a part of the results.
Assay: chemical genetic growth profiling, strain panel (AID 1159580);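 note: tested at 20 µM; growth read once vehicle control cultures reached saturation at 30 °C; 1 = growth at the plate median or of vehicle wells; lower values mean less growth of the strain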
Details: growth OD

Measured: normalized growth

CCn1cc(C(=O)O)c(=O)c2cc(F)c(N3CCNCC3)cc21
inactive: S. cerevisiae deletion strains, locus YJR043C, strain POL32, stronger effect = lower value 0.99 | S. cerevisiae deletion strains, locus YJR066W, strain TOR1, stronger effect = lower value 0.954 | S. cerevisiae deletion strains, locus YKL009W, strain mrt4, stronger effect = lower value 0.994 | S. cerevisiae deletion strains, locus YKL068W, stronger effect = lower value 1.01 | S. cerevisiae deletion strains, locus YKL085W, strain MDH1 (second series), stronger effect = lower value 1 | S. cerevisiae deletion strains, locus YKL085W, strain MDH1, stronger effect = lower value 1 | S. cerevisiae deletion strains, locus YKL160W, strain elf1, stronger effect = lower value 1.02 | S. cerevisiae deletion strains, locus YKL190W, strain CNB1, stronger effect = lower value 1.01 | S. cerevisiae deletion strains, locus YKR001C, strain vps1, stronger effect = lower value 0.985 | S. cerevisiae deletion strains, locus YKR026C, strain gcn3, stronger effect = lower value 0.978 | S. cerevisiae deletion strains, locus YKR091W, strain srl3, stronger effect = lower value 0.992 | S. cerevisiae deletion strains, locus YLL001W, strain dnm1, stronger effect = lower value 0.998 | S. cerevisiae deletion strains, locus YLL026W, stronger effect = lower value 0.992 | S. cerevisiae deletion strains, locus YLL041C, strain sdh2, stronger effect = lower value 0.981 | S. cerevisiae deletion strains, locus YLR027C, strain aat2, stronger effect = lower value 0.988 | S. cerevisiae deletion strains, locus YLR039C, strain RIC1, stronger effect = lower value 0.92 | S. cerevisiae deletion strains, locus YLR058C, strain SHM2, stronger effect = lower value 1.01 | S. cerevisiae deletion strains, locus YLR102C, strain apc9, stronger effect = lower value 1 | S. cerevisiae deletion strains, locus YLR113W, strain HOG1, stronger effect = lower value 1.02 | S. cerevisiae deletion strains, locus YLR221C, strain rsa3, stronger effect = lower value 1.01 | S. cerevisiae deletion strains, locus YLR258W, strain gsy2, stronger effect = lower value 0.988 | S. cerevisiae deletion strains, locus YLR262C, strain YPT6 (second series), stronger effect = lower value 0.97 | S. cerevisiae deletion strains, locus YLR262C, strain YPT6, stronger effect = lower value 0.92 | S. cerevisiae deletion strains, locus YLR268W, strain sec22, stronger effect = lower value 0.96 | S. cerevisiae deletion strains, locus YLR320W, strain mms22, stronger effect = lower value 0.998 | S. cerevisiae deletion strains, locus YLR330W, strain CHS5, stronger effect = lower value 1 | S. cerevisiae deletion strains, locus YLR342W, strain FKS1 (second series), stronger effect = lower value 0.927 | S. cerevisiae deletion strains, locus YLR342W, strain FKS1, stronger effect = lower value 0.991 | S. cerevisiae deletion strains, locus YLR357W, strain rsc2, stronger effect = lower value 0.95 | S. cerevisiae deletion strains, locus YLR370C, strain arc18, stronger effect = lower value 0.982 | S. cerevisiae deletion strains, locus YLR371W, strain rom2, stronger effect = lower value 1.01 | S. cerevisiae deletion strains, locus YLR384C, strain iki3, stronger effect = lower value 0.983 | S. cerevisiae deletion strains, locus YLR418C, strain cdc73, stronger effect = lower value 0.924 | S. cerevisiae deletion strains, locus YML016C, strain PPZ1, stronger effect = lower value 1 | S. cerevisiae deletion strains, locus YML032C, strain rad52, stronger effect = lower value 0.987 | S. cerevisiae deletion strains, locus YML120C, strain ndi1, stronger effect = lower value 0.976 | S. cerevisiae deletion strains, locus YML124C, strain tub3, stronger effect = lower value 1 | S. cerevisiae deletion strains, locus YMR058W, strain fet3, stronger effect = lower value 0.986 | S. cerevisiae deletion strains, locus YMR078C, strain ctf18, stronger effect = lower value 1.01 | S. cerevisiae deletion strains, locus YMR125W, strain sto1, stronger effect = lower value 0.965 | S. cerevisiae deletion strains, locus YMR129W, stronger effect = lower value 0.969 | S. cerevisiae deletion strains, locus YMR205C, strain PFK2, stronger effect = lower value 1.01 | S. cerevisiae deletion strains, locus YMR223W, strain ubp8, stronger effect = lower value 0.989 | S. cerevisiae deletion strains, locus YMR231W, strain pep5, stronger effect = lower value 0.987 | S. cerevisiae deletion strains, locus YMR263W, strain SAP30, stronger effect = lower value 0.998 | S. cerevisiae deletion strains, locus YMR307W, strain GAS1, stronger effect = lower value 0.899 | S. cerevisiae deletion strains, locus YNL067W, strain RPL9B, stronger effect = lower value 1.01 | S. cerevisiae deletion strains, locus YNL071W, strain lat1, stronger effect = lower value 0.962 | S. cerevisiae deletion strains, locus YNL128W, strain TEP1, stronger effect = lower value 1.03 | S. cerevisiae deletion strains, locus YNL183C, strain NPR1, stronger effect = lower value 0.962 | S. cerevisiae deletion strains, locus YNL209W, strain ssb2, stronger effect = lower value 0.986 | S. cerevisiae deletion strains, locus YNL233W, strain BNI4, stronger effect = lower value 0.998 | S. cerevisiae deletion strains, locus YNL248C, strain rpa49, stronger effect = lower value 0.992 | S. cerevisiae deletion strains, locus YNL250W, strain rad50, stronger effect = lower value 0.985 | S. cerevisiae deletion strains, locus YNL271C, strain bni1, stronger effect = lower value 0.986 | S. cerevisiae deletion strains, locus YNL298W, strain CLA4, stronger effect = lower value 0.99 | S. cerevisiae deletion strains, locus YNL307C, strain MCK1, stronger effect = lower value 0.997 | S. cerevisiae deletion strains, locus YNL322C, strain KRE1 (second series), stronger effect = lower value 0.981 | S. cerevisiae deletion strains, locus YNR049C, strain mso1, stronger effect = lower value 0.985 | S. cerevisiae deletion strains, locus YNR052C, strain pop2, stronger effect = lower value 0.998 | S. cerevisiae deletion strains, locus YOL006C, strain TOP1, stronger effect = lower value 0.965 | S. cerevisiae deletion strains, locus YOL012C, strain htz1 0.792 | S. cerevisiae deletion strains, locus YOL147C, strain pex11, stronger effect = lower value 0.999 | S. cerevisiae deletion strains, locus YOR001W, strain rrp6, stronger effect = lower value 0.94 | S. cerevisiae deletion strains, locus YOR061W, strain CKA2, stronger effect = lower value 1 | S. cerevisiae deletion strains, locus YOR069W, strain VPS5, stronger effect = lower value 1.01 | S. cerevisiae deletion strains, locus YOR070C, strain gyp1, stronger effect = lower value 0.979 | S. cerevisiae deletion strains, locus YOR080W, strain dia2, stronger effect = lower value 0.974 | S. cerevisiae deletion strains, locus YOR083W, strain WHI5, stronger effect = lower value 1.04 | S. cerevisiae deletion strains, locus YOR106W, strain vam3, stronger effect = lower value 1 | S. cerevisiae deletion strains, locus YOR136W, strain idh2, stronger effect = lower value 1.01 | S. cerevisiae deletion strains, locus YOR144C, strain elg1, stronger effect = lower value 0.998 | S. cerevisiae deletion strains, locus YOR184W, strain ser1, stronger effect = lower value 1.01 | S. cerevisiae deletion strains, locus YOR231W, strain MKK1, stronger effect = lower value 0.988 | S. cerevisiae deletion strains, locus YOR265W, strain rbl2, stronger effect = lower value 0.983 | S. cerevisiae deletion strains, locus YOR270C, strain vph1, stronger effect = lower value 0.956 | S. cerevisiae deletion strains, locus YOR290C, strain snf2, stronger effect = lower value 0.974 | S. cerevisiae deletion strains, locus YOR316C, strain cot1, stronger effect = lower value 1.01 | S. cerevisiae deletion strains, locus YPL051W, strain arl3, stronger effect = lower value 0.994 | S. cerevisiae deletion strains, locus YPL055C, strain LGE1, stronger effect = lower value 0.991 | S. cerevisiae deletion strains, locus YPL078C, strain atp4, stronger effect = lower value 0.979 | S. cerevisiae deletion strains, locus YPL106C, strain sse1, stronger effect = lower value 0.972 | S. cerevisiae deletion strains, locus YPL240C, strain hsp82, stronger effect = lower value 0.983 | S. cerevisiae deletion strains, locus YPL256C, strain CLN2, stronger effect = lower value 0.944 | S. cerevisiae deletion strains, locus YPR119W, strain clb2, stronger effect = lower value 1 | S. cerevisiae deletion strains, locus YPR141C, strain kar3, stronger effect = lower value 1 | S. cerevisiae deletion strains, locus YPR163C, strain tif3, stronger effect = lower value 1 | S. cerevisiae deletion strains, locus YPR167C, strain met16, stronger effect = lower value 1.01 | S. cerevisiae deletion strains, strain wtn01, stronger effect = lower value 0.998 | S. cerevisiae strains, strain wild type, stronger effect = lower value 1.01
